Test results from PubChem BioAssay (NCATS).
Records with an inconclusive call do not appear. Activity calls are given as the source filed them. Calls come from the whole dose curve; as a rule, active = well fitted curve in the direction sought with a large enough effect; inconclusive = small, poorly fitted or top-dose-only effect, or another doubt; inactive = no such curve, though single readings can be large; an effect the other way counts as inactive or inconclusive.

Legend:
[1] = Cell Viability - LYMP2-003 (AID 965);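 note: cells exposed to compounds for 24 h before reading; nearly all actives have a fitted effect of over 50% in size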
Procedure, shortened: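 CellTiter-Glo luminescence quantified ATP loss after 24 h compound treatment of LYMP2-003 lymphoblastoid cells at 37 C. Titration series were fitted with the standard Hill equation to give AC50.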

[2] = Cell Viability - LYMP2-004 (AID 966); note: nearly all actives have a fitted effect of over 65% in size
Procedure, shortened: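 Viable-cell number estimated from ATP luminescence (CellTiter-Glo) in 2500 human lymphoblastoid cells/well after 24 hr at 37 C with compound. AC50 fitted to the standard Hill equation.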

[3] = Cell Viability - LYMP2-005 (AID 967); note: series mostly up to about 92 µM
Procedure, shortened: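 LYMP2-005 human lymphoblastoid cells (2500/well) were treated with compounds for 24 h at 37 C. Intracellular ATP was then measured by CellTiter-Glo luminescence after 30 min at room temperature. AC50 values came from Hill-equation fits of qHTS concentration-response data.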

[4] = Cell Viability - LYMP2-009 (AID 968); note: series mostly up to about 92 µM; nearly all actives have a fitted effect of over 55% in size
[5] = Cell Viability - LYMP2-013 (AID 970); note: series mostly up to about 92 µM; nearly all actives have a fitted effect of over 55% in size
Procedure, shortened: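 In complete culture medium, human lymphoblastoid cells were dosed for 24 hr at 37 C, with tetraoctylammonium bromide (6.4pM to 92 uM) as positive control. Viability reflects luciferase-based ATP signal; AC50 derived from concentration-response curves.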

[6] = Cell Viability - LYMP2-015 (AID 971); note: nearly all actives have a fitted effect of over 55% in size
Procedure, shortened: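 AC50 values reflect Hill-model fits of ATP-based luminescence (CellTiter-Glo) from a human lymphoblastoid line, 2500 cells/well, treated 24 hr at 37 C.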

[7] = Cell Viability - LYMP2-017 (AID 972); note: series mostly up to about 92 µM; nearly all actives have a fitted effect of over 55% in size
Procedure, shortened: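 In this qHTS format, lymphoblastoid cells in complete medium receive test compound for a day at 37 C before ATP content is quantified by luciferase luminescence. Reported AC50 figures come from standard Hill-equation curve fitting.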

[8] = Cell Viability - LYMP2-021 (AID 974)
Procedure, shortened: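 In qHTS format, compounds are tested against 2500 lymphoblastoid cells per well for 24 h; viable cell number is inferred from ATP-driven luciferase light, and Hill-equation fitting yields AC50 values.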

[9] = Cell Viability - LYMP2-023 (AID 975)
Procedure, shortened: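 In this qHTS, ATP-based luciferase luminescence (CellTiter-Glo) is quantified in human lymphoblastoid cells after 24 hr compound treatment at 37 C; tetraoctylammonium bromide serves as positive control. Concentration-response curves are Hill-fitted to give AC50.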

[10] = Cell Viability - LYMP2-025 (AID 976); note: series mostly up to about 92 µM
Procedure, shortened: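 Luminescent ATP readout after 24 hr treatment of a human lymphoblastoid line (LYMP2-025, 2500 cells/well, 37 C). Reagent developed 30 min at room temperature; AC50 fitted with the Hill equation.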

[11] = Cell Viability - LYMP2-002 (AID 977);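 note: series mostly up to about 92 µM; compound exposure lasted 24 h at 37 °C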
Procedure, shortened: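 Human lymphoblastoid cells, 2500/well, complete medium; 5 h 37 C settle; compound 24 h 37 C; CellTiter-Glo, 30 min RT; luminescence. Decrease in ATP = cytotoxicity; AC50 via Hill equation.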

[12] = Cell Viability - LYMP2-007 (AID 979);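 note: cells exposed to compound for 24 h before reading; nearly all actives have a fitted effect of over 60% in size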
Procedure, shortened: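 Measured via luciferase-based ATP quantitation: lymphoblastoid cells, 24 hr compound exposure at 37 C, AC50 from Hill fits.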

[13] = Cell Viability - LYMP2-008 (AID 980); note: nearly all actives have a fitted effect of over 60% in size
Procedure, shortened: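 Measured: ATP-dependent luminescence, proportional to viable cell number, in human lymphoblastoid cells treated 24 hr with compound in complete culture medium. Values are AC50s from Hill-equation modelling of qHTS titrations.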

[14] = Cell Viability - LYMP2-010 (AID 981); note: nearly all actives have a fitted effect of over 55% in size
Procedure, shortened: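 This 24 hr viability screen uses LYMP2-010 lymphoblastoid cells, quantifies ATP via luciferase luminescence, and derives AC50 from Hill fits of qHTS concentration-response data.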

[15] = Cell Viability - LYMP2-012 (AID 982)
[16] = Cell Viability - LYMP2-018 (AID 985); note: nearly all actives have a fitted effect of over 50% in size
Procedure, shortened: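 In this qHTS viability assay, cells are treated for 24 hr and cellular ATP is quantified by luciferase-based luminescence, with tetraoctylammonium bromide as positive control.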

[17] = Cell Viability - LYMP2-020 (AID 986)
Procedure, shortened: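 Cells at 2500 per well receive a 24 hr compound exposure at 37 C. Viability is measured as ATP-dependent luciferase luminescence, with AC50 modeled from qHTS concentration-response curves.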

[18] = Cell Viability - LYMP2-019 (AID 973); note: nearly all actives have a fitted effect of over 55% in size
Procedure, shortened: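 AC50 values come from Hill-equation modelling of qHTS concentration-response curves, where viability is measured as luciferase-based ATP luminescence in the lymphoblastoid line after 24 hr compound exposure in complete culture medium.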

[19] = Cell Viability - LYMP2-006 (AID 978); note: series mostly up to about 92 µM; nearly all actives have a fitted effect of over 60% in size
Procedure, shortened: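 Potency values are Hill-fit AC50s for decreases in intracellular ATP (CellTiter-Glo luminescence). LYMP2-006 lymphoblastoid cells, 2500 per well, were exposed to compound in complete culture medium for 24 hr at 37 C.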

[20] = Cell Viability - LYMP2-014 (AID 983); note: series mostly up to about 92 µM; nearly all actives have a fitted effect of over 50% in size
Procedure, shortened: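 Quantitative HTS in lymphoblastoid cells: 24 hr compound exposure, then CellTiter-Glo ATP luminescence. Positive control was tetraoctylammonium bromide, 6.4pM to 92 uM.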

Measured: Potency

NC(=O)c1ncn([C@@H]2O[C@H](CO)[C@@H](O)[C@H]2O)n1
not listed: [18] | [19] | [20]
inactive: all other assays above

CCCCCCCCCCCCOS(=O)(=O)O
inactive: all assays above

C[C@]12C[C@H](O)[C@H]3[C@@H](CCC4=CC(=O)CC[C@@]43C)[C@@H]1CC[C@@H]2C(=O)CO
not listed: [16]
inactive: all other assays above

CC1(C)[C@@H]2CC[C@@]1(C)C(=O)C2
not listed: [3]
inactive: all other assays above

O=C1O[C@H]([C@@H](O)CO)C(O)=C1O
not listed: [7] | [14]
inactive: all other assays above

Oc1cccc(O)c1
not listed: [2]
inactive: all other assays above

COc1ccccc1O
inactive: all assays above

[Cl][In]([Cl])[Cl]
inactive: all assays above

O=C1c2c(O)cccc2Cc2cccc(O)c21
not listed: [3]
inactive: all other assays above
